Screening data from PubChem.
In the library only some 6.5% were active in any assay of this set; here they are far more common.
PMK inhibit: S. pneumoniae PMK inhibition. 65,000 compounds, 0.49% hits. purified PMK, PK/LDH-coupled NADH absorbance 340 nm. AID 539. inhibition, % at 10 µM;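 active = top-ranked compounds by inhibition in the single 10 µM screen, taking a fixed number of the strongest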;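 note: 0% = full reaction with DMSO carrier and 100% = background rate without enzyme reaction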
Autofluor 339: intrinsic fluorescence of library compounds, ex339/em460 – biochemical, MLSMR library, data from DPM-DC assay, artefact control, profiling panel. compound autofluorescence, ex339/em460 nm, NADH buffer; hits give high values; 1 = no-compound wells, NADH background. fluorescence fold increase at 10 µM. 65,000 compounds, 5.5% hits;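 active = at 10 µM, mean starting fluorescence two-fold or more over control wells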;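 note: signal is the first read of a kinetic run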
MK inhibit: blocks S. pneumoniae mevalonate kinase; purified MK, PK/LDH-coupled NADH absorbance 340 nm; inhibition, % at 10 µM; 65,000 compounds, 0.48% hits;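 active = ranked among the strongest by inhibition in the single 10 µM screen, a fixed top-ranked set picked for dose follow-up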
NADH enzymes: inhibition of NAD/NADH coupling enzymes, library profiling | coupled PK/LDH NADH assays, four targets | IC50, µM (titrated, usually from 10 µM), inactives show at the highest dose inhibition | 65,000 compounds, 0.02% hits | AID 774;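 active = single-dose screening hits from any of four coupled enzyme assays that gave an IC50 when retested across doses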;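 note: the DPM-DC format reads NADH fluorescence rather than 340 nm absorbance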
DPM-DC inhibit: inhibitors of Streptococcus pneumoniae diphosphomevalonate decarboxylase; purified DPM-DC, PK/LDH coupled NADH fluorescence; calls only at 10 µM; 65,000 compounds, 0.49% hits;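 active = the 320 compounds with the highest percent inhibition in the single-dose primary screen, excluding strongly autofluorescent ones, cut at about 32% in these data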;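 note: kinetic rate of NADH fluorescence loss reporting ADP formed by the decarboxylase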
A340 absorber: compounds absorbing at 340 nm. compound absorbance at 340 nm, fold over control. fold change at 10 µM. 65,000 tested, under 10 active;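 active = at 10 µM dose, initial 340 nm absorbance at least 2 fold that of control wells; inactive = change under 2 fold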;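 note: initial absorbance extrapolated from kinetic A340 decline of NADH oxidation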
Starred values were filed as active, the others as inactive; i = inactive; . = not tested or not shown; + = active, no number.

SMILES	PMK inhibit	Autofluor 339	MK inhibit	NADH enzymes	DPM-DC inhibit	A340 absorber
COc1ccccc1N1CCN(C/C=C/c2ccc(N(C)C)cc2)CC1	0.0	1.24	35.0	12.0%	i	1.09
O=C(CSc1nnc(C2CCCCC2)n1Cc1ccccc1)NCc1ccco1	4.0	1.12	8.0	4.0%	i	1.01
CCOc1ncccc1C(=O)OCC(=O)NCCc1ccc(OC)cc1	5.0	1.02	0.0	2.0%	i	1.02
Cc1nc2cc(F)ccc2n1C1CCN(S(=O)(=O)c2ccccc2)CC1	14.0	1	0.0	6.0%	i	0.99
CC(C)CCNC(=O)c1cnn2c(C(F)(F)F)cc(-c3ccco3)nc12	14.0	3*	2.0	12.0%	i	1.11
Cc1nonc1NC(=O)c1ccc(Cl)c(S(=O)(=O)N2CCCCC2)c1	12.0	1.07	4.0	5.0%	i	0.95
CCn1nnnc1SCC(=O)c1cc(OC)ccc1OC	12.0	0.8	4.0	9.0%	i	1.06
CCC(=O)Nc1ccc(C(=O)c2ccccc2)cc1	5.0	1.09	0.0	2.0%	i	1.04
COc1ccc2c(c1)c(C(=O)CNc1nc(C)cs1)c(C)n2C	27.0*	1.2	0.0	9.0%	i	1.07
CCOc1ccccc1N(C(=O)c1snc(C(N)=O)c1N)C(C(=O)NC1CCCC1)c1ccco1 (centres undefined)	.	2.36*	5.0	14.0%	i	1.05
O=C(Cn1cc(C(=O)c2cccs2)c2ccccc21)NCc1ccc2c(c1)OCO2	4.0	1.08	5.0	4.0%	i	1.14
CCc1nc(-c2cc3ccc(C)cc3[nH]c2=O)no1	13.0	4.48*	7.0	10.0%	.	1.11
Cc1cc(=O)oc2ccc(OCC(=O)N3CCC(C)CC3)cc12	6.0	1.75	7.0	7.0%	+	1
CCn1c(SC(C)C(=O)OC)nnc1-c1c[nH]c2ccccc12 (centres undefined)	5.0	1.14	5.0	4.0%	i	1.03
CC(=O)Nc1nc(CC(C)C)cc(-c2ccco2)c1C#N	4.0	2.27*	10.0	7.0%	.	1.11
CC(=O)Nc1cccc(Oc2ccc(-c3noc(C)n3)cc2)c1	6.0	1.11	8.0	5.0%	i	0.99
COC(=O)c1ccc2c(c1)N(C)CCS2	4.0	2.09*	1.0	3.0%	.	1.05
COc1ccc2c(CC(=O)NCc3ccc4c(c3)OCO4)coc2c1	4.0	1.06	0.0	1.0%	i	1.03
CN1CCN(CP(=O)(N2CCOCC2)N2CCOCC2)CC1	3.0	1.12	2.0	2.0%	i	1.02
CN(c1ccc(F)cc1)S(=O)(=O)c1ccc2[nH]cc(C(=O)O)c(=O)c2c1	9.0	1.34	0.0	3.0%	i	1.03
Cn1c2ccccc2c2c(C(=O)N3CCN(c4ccccn4)CC3)cn(C3CCCC3)c(=O)c21	17.0	1.76	6.0	12.0%	i	1.06
Cc1cc(N2CCOCC2)c2c(N)c(Br)cc(C)c2n1	9.0	0.68	3.0	16.0%	+	1.08
CC(=O)NCCn1c(SCc2ccccc2F)nc2ccccc2c1=O	13.0	1.07	2.0	5.0%	i	1.06
N#CC1=C(N)NC(SCC(=O)Nc2ccccc2)=C(C#N)C12CCCC2	1.0	1.09	8.0	7.0%	i	1.08
Cc1ccc2oc(=O)c3cc(C(=O)NCCN4CCN(C)CC4)sc3c2c1	9.0	2.17*	9.0	9.0%	.	1.2
SMILES	PMK inhibit	Autofluor 339	MK inhibit	NADH enzymes	DPM-DC inhibit	A340 absorber
O=C(c1cc2nc(-c3ccccc3)cc(C(F)(F)F)n2n1)N1CCOCC1	3.0	1.34	3.0	2.0%	i	1.12
CCN(CC)S(=O)(=O)c1ccc(C(=O)OCC(=O)N2CCN(C(=O)c3ccco3)CC2)cc1	0.0	1.1	48.0*	16.0%	i	1
CCOc1nc(-c2ccc(OC)cc2)ccc1-c1noc(-c2ccncc2)n1	0.0	2.96*	2.0	5.0%	i	1.08
O=C(c1cc2c(=O)oc3ccccc3c2s1)N1CCOCC1	17.0	0.96	8.0	10.0%	i	1.09
Cc1ccc(S(=O)(=O)c2cc3c(=O)n4ccccc4nc3n(Cc3ccco3)c2=N)cc1	5.0	3.63*	15.0	10.0%	.	1.17
CCCCCCNC(=O)C(C#N)c1nc2ccccc2nc1N1CCOCC1 (centres undefined)	13.0	1.62	8.0	8.0%	i	1.03
O=C(Cn1c(=O)oc2ccccc21)N1CCN(c2ccc(N3CCOCC3)nn2)CC1	16.0	2.12*	7.0	12.0%	.	1.06
Cc1nc2ccccc2c(=O)n1N	6.0	1.02	3.0	3.0%	i	1.03
CN(C)CCCN1C(=O)C(O)=C(C(=O)c2cccs2)C1c1ccccn1 (centres undefined)	8.0	1.11	0.0	3.0%	i	1.03
Cc1cc(C)n(-c2nc(NCC3CCCO3)c3c4c(sc3n2)COC(C)(C)C4)n1 (centres undefined)	9.0	3.72*	7.0	8.0%	.	1.05
CCOc1ccc(CC(=O)N2CCN(c3ccc(N4CCOCC4)nn3)CC2)cc1OCC	6.0	2.13*	2.0	4.0%	.	1.04
CCOC(=O)COc1ccc(-c2nnc(-c3ccccc3)o2)cc1	8.0	1.25	8.0	5.0%	i	0.99
COc1ccc(C(=O)NCc2cn3c(C)csc3n2)cc1OC	4.0	1.12	3.0	36.0%	+	1
COc1ccc(S(=O)(=O)N2CCC(C(=O)Nc3cccc(Cl)c3)CC2)cc1OC	10.0	1.07	3.0	4.0%	i	1
CCC(C)Sc1nnc(Cc2cc(=O)[nH]c(=O)[nH]2)n1-c1ccc(F)cc1 (centres undefined)	7.0	1.08	6.0	4.0%	i	1.06
CCOc1ccccc1Oc1coc2cc(O)ccc2c1=O	16.0	4.7*	0.0	8.0%	.	1.09
COc1ccc2nc(C)cc(N3CCOCC3)c2c1	3.0	1	10.0	3.0%	i	1.04
Cc1ccc(S(=O)(=O)N2CCN(c3nc(C)c4c(c3C#N)CC(C)(C)OC4)CC2)cc1	5.0	1.35	8.0	5.0%	i	1.05
COC(=O)c1[nH]c2ccc(C)cc2c1NC(=O)CCN1CCN(Cc2ccc3c(c2)OCO3)CC1	2.0	2.27*	12.0	8.0%	i	1.01
Nc1nc(-c2nc3ccccc3[nH]2)cs1	0.0	1.1	2.0	1.0%	i	1.09
CC(C(=O)NCC1CCCO1)N(C(=O)c1snc(C(N)=O)c1N)c1ccccc1 (centres undefined)	19.0	3.11*	13.0	12.0%	i	1.08
Cc1ccc(-n2nc3c(c2NC(=O)c2c(-c4ccccc4Cl)noc2C)CS(=O)(=O)C3)c(C)c1	25.0*	1.08	1.0	9.0%	i	1
O=C1NC(=O)C(CC(=O)N(c2ccccc2)C2(C(=O)NC3CCCC3)CCCCC2)N1 (centres undefined)	0.0	1	0.0	8.0%	+	1.01
CCOC(=O)C1=C(C)NC2=C(C(=O)CCC2)C1c1ccsc1 (centres undefined)	3.0	2.48*	7.0	10.0%	i	1.11
O=C(Cc1ccc(Cl)cc1)Nc1ccc(-c2nnc(-c3ccco3)o2)cc1	0.0	1.49	12.0	12.0%	i	1.18
